# Inconclusive results are not listed. Entries that show only a call come without a potency. Activity calls are given as the source filed them. Unless noted, calls follow the shape of the full dose curve.
# Assays:
# [1] = molecular target: KiSS-1 receptor (Homo sapiens) (UniProt Q969F8); assay: Human kisspeptin (KISS1R) small molecule agonists, calcium flux assay in KISS1R-HEK293 cells (AID 1920064; active = well fitted activation curve with a large enough effect in the repeat runs; also: potency is read from the fitted curve at half-maximal effect)
# In short: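 Triplicate 15-concentration series were applied to dye-loaded human KISS1R HEK293 cells, and agonist-evoked calcium fluorescence was captured for 3 min.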
# [2] = p53 small molecule agonists, cell-based qHTS assay with human liver microsomes (AID 1963577);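 also: p53 response element beta-lactamase reporter cells with liver microsomes plus NADPH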
# In short: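 Steps: plate p53RE-bla cells, incubate 5 h at 37 C; add compound in DMSO; add microsomes (0.5 mg/mL final) and NADPH (0.5 mg/mL final); incubate 16 h at 37 C; add LiveBLAzer, 2 h RT; read fluorescence.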
# [3] = p53 small molecule agonists, cell-based qHTS assay with rat liver microsomes (AID 1963578)
# In short: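 Metabolic activation is supplied by rat liver microsomes with NADPH (each 0.5 mg/mL final). p53RE-bla cells incubate with compound 16 h at 37 C; reporter activity is measured by LiveBLAzer fluorescence.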
# [4] = p53 small molecule agonists, cell-based qHTS assay with human liver microsomes: qHTS cell viability counter screen (AID 1963579); also: nearly all actives have a fitted effect of over 45% in size; also: potency is read from the fitted curve at half-maximal effect
# In short: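 After the 460/530 nm beta-lactamase read, CellTiter-Glo was added to the same wells and luminescence measured after 30 min at room temperature, giving viability of p53RE-bla cells treated 16 h with compounds plus microsomes and NADPH.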
# [5] = p53 small molecule agonists, cell-based qHTS assay with rat liver microsomes: qHTS cell viability counter screen (AID 1963580); also: nearly all actives have a fitted effect of over 45% in size; also: potency is read from the fitted curve at half-maximal effect
# In short: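 Cytotoxicity counter screen: intracellular ATP measured by CellTiter-Glo luminescence in the same wells as the beta-lactamase reporter read, on HCT-116 p53RE-bla cells exposed 16 h at 37 C to compounds with rat liver microsomes and NADPH, each 0.5 mg/mL final.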
# [6] = p53 small molecule agonists, cell-based qHTS assay: qHTS cell viability counter screen (AID 1963581); also: nearly all actives have a fitted effect of over 45% in size
# In short: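 Multiplexed with the reporter read, a CellTiter-Glo step (30 min, room temperature) gauges ATP-based viability of HCT-116 p53RE-bla cells after 16 h compound incubation at 37 C.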
# [7] = p53 small molecule agonists, cell-based qHTS assay (AID 1963582; active = well fitted activation curve with a large enough effect in the signal ratio in the repeat runs, not every such curve was filed as active; the % refers to the signal ratio)
# In short: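 Beta-lactamase reporter cells (p53RE-bla) treated with compounds for 16 h at 37 C; FRET substrate, 2 h, room temperature; fluorescence intensity.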
# [8] = molecular target: 5-hydroxytryptamine receptor 2A (Homo sapiens) (UniProt P28223); assay: 5-hydroxytryptamine receptor 2A (HTR2A) small molecule antagonists, cell-based qHTS assay (AID 1963586); also: nearly all actives have a fitted effect of over 45% in size; also: potency is read from the fitted curve at half-maximal effect
# In short: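 CHO cells stably expressing human HTR2A were plated for 18 h at 37 C, then loaded with calcium dye for 1 h. Compounds were preincubated 5 min at room temperature before DOI (4 nM solution) was added. Kinetic fluorescence was read for 3 min.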
# [9] = molecular target: 5-hydroxytryptamine receptor 2A (Homo sapiens) (UniProt P28223); assay: 5-hydroxytryptamine receptor 2A (HTR2A) small molecule agonists, cell-based qHTS assay (AID 1963587); also: nearly all actives have a fitted effect of over 30% in size; also: potency is read from the fitted curve at half-maximal effect
# In short: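 CHO cells stably expressing human HTR2A, plated 18 h, loaded with calcium dye 1 h at 37 C. Agonist mode: compounds added and intracellular calcium fluorescence recorded kinetically for 2 min at 1 sec intervals.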
# [10] = molecular target: Muscarinic acetylcholine receptor M1 (Homo sapiens) (UniProt P11229); assay: Cholinergic receptor muscarinic 1 (CHRM1) small molecule antagonists, cell-based qHTS assay (AID 1963588); also: nearly all actives have a fitted effect of over 40% in size; also: potency is read from the fitted curve at half-maximal effect
# In short: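 Compounds were tested at 15 concentrations in three independent runs. Dye-loaded CHRM1-CHO cells were exposed 5 min at room temperature before stimulation by acetylcholine added at 50nM. Intracellular calcium was read kinetically on FDSS for 3 min.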
# [11] = molecular target: Muscarinic acetylcholine receptor M1 (Homo sapiens) (UniProt P11229); assay: Cholinergic receptor muscarinic 1 (CHRM1) small molecule agonists, cell-based qHTS assay (AID 1963589); also: nearly all actives have a fitted effect of over 35% in size
# In short: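 qHTS, 15-point titration, 3 independent runs: compounds pin-transferred onto dye-loaded CHRM1-CHO cells (human M1), calcium fluorescence followed every second to detect agonism.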
# [12] = cAMP Responsive Elements (CRE) small molecule agonists, cell-based qHTS assay (AID 1963590)
# In short: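 Quantitative HTS for CRE agonists: HEK 293T CRE-bla cells, overnight plating, 3 h compound incubation at 37 C/5% CO2, then 2 h room-temperature LiveBLAzer B/G FRET substrate loading.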
# [13] = cAMP Responsive Elements (CRE) small molecule antagonists, cell-based qHTS assay (AID 1963591; active = well fitted inhibition curve with a large enough effect in the signal ratio in the repeat runs, not every such curve was filed as active; the % refers to the signal ratio; also: potency is read from the fitted curve at half-maximal effect)
# In short: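 Fluorescence intensity from cleaved LiveBLAzer B/G substrate (2 h, room temperature) quantified CRE-bla activity in HEK 293T cells exposed 3 h to compound with 0.25 uM final NKH477.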
# [14] = molecular target: Beta-2 adrenergic receptor (Homo sapiens) (UniProt P07550); assay: Adrenergic beta2 receptor (ADRB2) small molecule antagonists, cell-based qHTS assay (AID 1963592); also: series mostly up to about 92 µM; nearly all actives have a fitted effect of over 50% in size
# In short: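 Assay format: CHO-ADRB2 cells, 18-20hr seeding at 37C/5% CO2, then compound plus 1nM isoproterenol agonist mix for 0.5hr RT. Homogeneous time-resolved fluorescence cAMP detection after 1hr, expressed as 665/615 nm ratio.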
# [15] = molecular target: D(2) dopamine receptor (Homo sapiens) (UniProt P14416); assay: Dopamine D2 receptor (DRD2) small molecule agonists, cell-based qHTS assay (AID 1963594); also: nearly all actives have a fitted effect of over 35% in size
# In short: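 HEK293 cells stably expressing human DRD2, pre-treated with PDE inhibitor Ro20-1724 (0.1 mM final) and compound 10 min at room temperature, then stimulated with NKH477 (200nM […]) for 30 min. cAMP read by HTRF (665/620 nm).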
# [16] = molecular target: D(2) dopamine receptor (Homo sapiens) (UniProt P14416); assay: Dopamine D2 receptor (DRD2) small molecule antagonists, cell-based qHTS assay (AID 1963595; active = well fitted inhibition curve with a large enough effect in the signal ratio in the repeat runs, with a control signal flat; the % refers to the signal ratio; also: potency is read from the fitted curve at half-maximal effect)
# In short: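 HEK293 cells stably expressing DRD2, preincubated with 0.1 mM Ro20-1724 and compounds 10 min, were stimulated with 200 nM NKH477 plus 12 nM quinpirole for 30 min at room temperature; cAMP measured by HTRF (665/620 nm).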
# [17] = molecular target: Gonadotropin-releasing hormone receptor (Homo sapiens) (UniProt P30968); assay: Human gonadotropin-releasing hormone receptor (GnRHR) small molecule agonists, calcium flux assay in GnRHR-HEK293 cells (AID 1920063); also: nearly all actives have a fitted effect of over 35% in size; also: potency is read from the fitted curve at half-maximal effect
# In short: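 Calcium flux, agonist mode, human GnRHR stably integrated in HEK293; dye 1 h at 37 C before compound; Ex/Em=480/540 kinetic read, 3 min; 15 concentrations, triplicate.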
# [18] = G protein-coupled receptor (GPCR) small molecule agonists, calcium flux assay: HEK293 wild type cell line counter screen (AID 1920065)
# In short: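 Non-specific calcium responders were flagged by adding DMSO-dissolved compounds to dye-loaded cells and reading 480/540 nm fluorescence each second for 3 min; ATP served as positive control.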
# [19] = molecular target: Beta-2 adrenergic receptor (Homo sapiens) (UniProt P07550); assay: Adrenergic beta2 receptor (ADRB2) small molecule agonists, cell-based qHTS assay (AID 1963593); also: potency is read from the fitted curve at half-maximal effect;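 as to activation: CHO cells stably overexpressing human ADRB2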
# In short: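 CHO cells stably over-expressing ADRB2 were plated overnight at 37C, then dosed with compounds plus a stimulation mix containing 100uM IBMX and 25uM Ro-20-1724 for 0.5hr at room temperature. cAMP was measured by HTRF competition, 1hr.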
# Chain of Muscarinic acetylcholine receptor M1 (Homo sapiens) (P11229 whole entry, looked up): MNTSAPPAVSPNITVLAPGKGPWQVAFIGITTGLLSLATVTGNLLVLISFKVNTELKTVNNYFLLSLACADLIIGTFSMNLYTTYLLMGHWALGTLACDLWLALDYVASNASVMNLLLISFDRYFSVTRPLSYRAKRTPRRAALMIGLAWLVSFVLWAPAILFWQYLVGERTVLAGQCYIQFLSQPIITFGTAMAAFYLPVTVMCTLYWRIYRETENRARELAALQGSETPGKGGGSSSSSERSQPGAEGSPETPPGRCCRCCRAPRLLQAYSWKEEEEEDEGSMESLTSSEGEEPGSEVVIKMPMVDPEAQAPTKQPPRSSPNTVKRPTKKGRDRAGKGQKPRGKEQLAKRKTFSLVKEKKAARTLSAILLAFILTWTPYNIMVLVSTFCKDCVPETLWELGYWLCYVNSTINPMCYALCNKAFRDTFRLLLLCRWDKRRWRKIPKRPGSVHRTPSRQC
# Chain of D(2) dopamine receptor (Homo sapiens) (P14416 whole entry, looked up): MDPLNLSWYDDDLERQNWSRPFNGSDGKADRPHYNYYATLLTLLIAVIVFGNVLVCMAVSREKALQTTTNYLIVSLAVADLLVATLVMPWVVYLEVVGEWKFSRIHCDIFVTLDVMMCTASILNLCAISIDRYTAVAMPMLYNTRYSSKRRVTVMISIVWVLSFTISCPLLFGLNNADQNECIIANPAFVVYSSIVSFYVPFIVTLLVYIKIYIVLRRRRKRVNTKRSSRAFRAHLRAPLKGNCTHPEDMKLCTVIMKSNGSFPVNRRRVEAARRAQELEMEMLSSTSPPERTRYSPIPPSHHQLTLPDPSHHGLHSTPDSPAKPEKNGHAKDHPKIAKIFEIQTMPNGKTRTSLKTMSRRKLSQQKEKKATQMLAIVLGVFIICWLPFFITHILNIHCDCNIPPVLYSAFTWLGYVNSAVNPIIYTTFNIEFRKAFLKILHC
# Chain of Beta-2 adrenergic receptor (Homo sapiens) (P07550 whole entry, looked up): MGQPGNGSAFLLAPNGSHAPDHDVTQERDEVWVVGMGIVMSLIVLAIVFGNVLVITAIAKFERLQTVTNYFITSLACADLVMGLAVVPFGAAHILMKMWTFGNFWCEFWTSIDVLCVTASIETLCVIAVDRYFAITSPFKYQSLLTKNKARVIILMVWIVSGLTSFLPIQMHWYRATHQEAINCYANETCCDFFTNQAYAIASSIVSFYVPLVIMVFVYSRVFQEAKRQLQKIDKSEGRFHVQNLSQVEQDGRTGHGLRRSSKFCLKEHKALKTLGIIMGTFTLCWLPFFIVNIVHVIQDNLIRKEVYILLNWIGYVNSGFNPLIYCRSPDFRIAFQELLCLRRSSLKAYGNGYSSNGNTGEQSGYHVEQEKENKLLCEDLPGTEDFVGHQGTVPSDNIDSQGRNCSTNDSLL
# Chain of KiSS-1 receptor (Homo sapiens) (Q969F8 whole entry, looked up): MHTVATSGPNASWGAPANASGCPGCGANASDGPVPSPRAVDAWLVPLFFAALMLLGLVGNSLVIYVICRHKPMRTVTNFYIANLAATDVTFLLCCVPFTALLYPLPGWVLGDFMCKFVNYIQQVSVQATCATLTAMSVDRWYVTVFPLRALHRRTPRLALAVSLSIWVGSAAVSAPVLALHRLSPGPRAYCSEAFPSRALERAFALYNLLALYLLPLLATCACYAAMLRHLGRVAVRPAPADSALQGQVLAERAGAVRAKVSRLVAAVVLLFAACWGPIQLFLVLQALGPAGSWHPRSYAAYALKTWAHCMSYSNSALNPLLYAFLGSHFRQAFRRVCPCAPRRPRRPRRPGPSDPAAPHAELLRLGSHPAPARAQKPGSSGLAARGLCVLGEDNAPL
# Chain of Gonadotropin-releasing hormone receptor (Homo sapiens) (P30968 whole entry, looked up): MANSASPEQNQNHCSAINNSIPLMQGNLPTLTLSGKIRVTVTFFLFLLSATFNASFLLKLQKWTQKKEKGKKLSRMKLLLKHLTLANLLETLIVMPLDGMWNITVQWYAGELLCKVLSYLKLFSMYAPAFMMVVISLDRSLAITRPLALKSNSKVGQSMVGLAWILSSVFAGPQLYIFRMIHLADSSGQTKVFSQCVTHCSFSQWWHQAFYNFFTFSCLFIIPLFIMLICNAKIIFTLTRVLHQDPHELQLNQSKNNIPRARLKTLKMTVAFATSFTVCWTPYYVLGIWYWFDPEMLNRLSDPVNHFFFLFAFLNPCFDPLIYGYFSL
# Chain of 5-hydroxytryptamine receptor 2A (Homo sapiens) (P28223 whole entry, looked up): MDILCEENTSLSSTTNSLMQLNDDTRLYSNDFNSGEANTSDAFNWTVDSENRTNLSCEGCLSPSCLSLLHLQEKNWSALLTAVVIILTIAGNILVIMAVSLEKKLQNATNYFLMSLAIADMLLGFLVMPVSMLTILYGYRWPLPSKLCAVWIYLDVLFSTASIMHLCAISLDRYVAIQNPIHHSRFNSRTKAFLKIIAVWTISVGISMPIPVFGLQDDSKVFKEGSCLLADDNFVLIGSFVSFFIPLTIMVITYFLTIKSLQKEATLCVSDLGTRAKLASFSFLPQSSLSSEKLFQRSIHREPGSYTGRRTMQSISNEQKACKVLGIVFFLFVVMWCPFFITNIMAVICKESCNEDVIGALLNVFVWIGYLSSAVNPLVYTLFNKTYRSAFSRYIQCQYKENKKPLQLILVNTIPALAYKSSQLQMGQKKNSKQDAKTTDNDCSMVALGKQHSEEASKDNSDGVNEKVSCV
Structure (SMILES),Potency [1],Potency [2],Potency [3],Potency [4],Potency [5],Potency [6],Potency [7],Potency [8],Potency [9],Potency [10],Potency [11],Potency [12],Potency [13],Potency [14],Potency [15],Potency [16],Potency [17],Potency [18],Potency [19]
O=[N+]([O-])C(Br)Br,inactive,inactive,inactive,inactive,inactive,inactive,inactive,37.6 µM (active),55 µM (active),inactive,inactive,inactive,inactive,inactive,inactive,inactive,,,
CCC(=O)c1ccc(Cl)cc1,,,,inactive,,inactive,,inactive,inactive,inactive,inactive,inactive,inactive,inactive,,inactive,inactive,inactive,
COc1cccc2c1C(=O)c1c(O)c3c(c(O)c1C2=O)C[C@@](O)(C(=O)CO)CC3OC1CC(N2CCOC(OC)C2)C(O)C(C)O1 (stereo partly drawn),inactive,inactive,inactive,,,,,,16.9 µM (active),inactive,inactive,inactive,1.19 µM (active),inactive,,,,inactive,inactive
CN(C1CCCCC1)C1CCCCC1,inactive,,,,inactive,inactive,,,inactive,inactive,,inactive,,inactive,,inactive,inactive,,
ClC(Cl)(Cl)Cl,,inactive,inactive,inactive,inactive,inactive,,,,,,,inactive,inactive,inactive,inactive,inactive,inactive,
CC1(C(=O)Nc2ccc(O)c(Cl)c2Cl)CCCCC1,,inactive,,inactive,inactive,inactive,inactive,inactive,,inactive,inactive,,,inactive,inactive,inactive,inactive,inactive,
CCCCCCCCc1ccc(O)cc1,inactive,,,36.6 µM (active),48.8 µM (active),,,,,,,inactive,,inactive,,,,inactive,
C1=CCC=C1,,,,inactive,inactive,inactive,,inactive,inactive,inactive,inactive,inactive,inactive,inactive,inactive,inactive,inactive,inactive,inactive
O.O.O.O.O.O.O=S(=O)([O-])[O-].[Ni+2],,,,inactive,,inactive,,inactive,inactive,inactive,inactive,inactive,inactive,inactive,inactive,inactive,inactive,inactive,
SCc1ccccc1,inactive,inactive,inactive,inactive,inactive,inactive,inactive,,inactive,inactive,inactive,inactive,inactive,inactive,,inactive,,inactive,
Cc1ncc(C[n+]2csc(CCO)c2C)c(N)n1,inactive,inactive,inactive,inactive,,inactive,inactive,inactive,inactive,inactive,,inactive,inactive,inactive,inactive,inactive,,inactive,
CCCC(Cn1cncn1)c1ccc(Cl)cc1Cl (stereo not drawn),inactive,inactive,inactive,inactive,inactive,inactive,inactive,inactive,,inactive,inactive,,,inactive,,,,inactive,
O=C(Oc1ccc(Br)cc1)N1CCN2CCC1CC2,,,inactive,inactive,inactive,inactive,inactive,inactive,inactive,,inactive,inactive,inactive,inactive,,inactive,inactive,inactive,
CCOC(=O)CCl,inactive,,,inactive,inactive,inactive,,inactive,inactive,,inactive,inactive,,inactive,inactive,inactive,,inactive,
Oc1ccc(I)cc1,,inactive,inactive,inactive,inactive,,inactive,inactive,inactive,inactive,inactive,inactive,inactive,inactive,inactive,inactive,inactive,inactive,
C=CC(=O)OC,,inactive,inactive,inactive,inactive,inactive,inactive,inactive,inactive,inactive,inactive,inactive,,inactive,inactive,inactive,inactive,inactive,
C[C@]12CC[C@H]3[C@@H](CCC4=CC(=O)CC[C@@H]43)[C@@H]1CC[C@@H]2OC(=O)CCc1ccco1,,,inactive,,inactive,inactive,,inactive,inactive,1.3 µM (active),inactive,,,,,,inactive,inactive,2.98 µM (active)
CC(=O)[O-].[Tl+],,,,inactive,inactive,,,,inactive,inactive,inactive,inactive,,inactive,inactive,,inactive,inactive,
ClC1=C(Cl)[C@]2(Cl)[C@@H]3[C@@H]4C[C@@H]([C@H]5O[C@@H]45)[C@@H]3[C@@]1(Cl)C2(Cl)Cl,23.7 µM (active),,,,,inactive,,,,,,,,,,68.6 µM (active),7.76 µM (active),,10.9 µM (active)
CCS(=O)(=O)c1cccnc1S(=O)(=O)NC(=O)Nc1nc(OC)cc(OC)n1,,inactive,inactive,inactive,inactive,inactive,inactive,inactive,inactive,inactive,inactive,inactive,inactive,inactive,inactive,inactive,,inactive,inactive
